# ATXN viability = cell viability loss in ATXN counter-screen | Potency, µM (titrated, usually from 56.7 µM), most hits filed as cytotoxic | S2 cells (HEK-293 line with an ATXN2-luciferase reporter) viability, CellTiter-Fluor protease fluorescence, 24 h | actives 0.49% (n = 400,000); further: nearly all actives have a fitted effect of over 40% in size
# ATXN2 expr inh = inhibitors of ATXN2 expression; actives 0.72% (n = 360,000); HEK-293 ATXN2-luciferase reporter, luminescence, 24 h; Potency, µM (series often up to 57 µM), for the others: at the top dose activity change, negative = inhibition, most hits filed as inhibitors; AID 1745845; further: on the % scale 0 is the no-effect control and ±100 the full control effect; nearly all actives have a fitted effect of over 55% in size
#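 ATXN2-luciferase reporter cells (luciferase flanked by upstream and downstream ATXN2 gene portions) were treated 24 h at 37 °C with compounds at up to 57 uM. SteadyGlo luminescence gave expression; GF-AFC fluorescence gave viability.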
# TGFb SMAD3 inh = inhibitors of TGF-b signaling; Potency, µM (doses to about 46.1 µM), for inactives: at the highest dose activity, negative = inhibition, usual class: inhibitors; HepG2 CAGA-GFP TGF-b/SMAD3 reporter, GFP fluorescence, 18 h; TGF-beta stimulated, 500 pg/mL final; actives 1.2% (n = 410,000); further: on the % scale 0 is the no-effect control and ±100 the full control effect; nearly all actives have a fitted effect of over 65% in size
#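 Read-out: total well GFP (ex488/em500-530) summed from mean per-cell fluorescence. Cells: HEPG2 CAGA-GFP, 1% FBS DMEM, 18 h at 37 degrees C with 500 pg/mL final TGF-beta. Unstimulated wells served as the full-inhibition control; stimulated DMSO wells = 0%.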
# HepG2 viability = kills HepG2 cells in TGF-b inhibitor counter-screen | HepG2 CAGA-GFP viability, ATP luminescence, 18 h | Potency, µM (doses to about 46.1 µM), without a hit: at the top dose activity change, negative = cytotoxicity, actives largely listed as cytotoxic | actives 0.76% (n = 410,000) | AID 588856
#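 CellTiter-Glo luminescence gave cytotoxicity after 18 hours at 37 degrees C. The cells were HepG2 CAGA-GFP in 1% FBS DMEM, stimulated with 500 pg/mL TGF-beta after compound addition. %Activity was normalised to no-cell wells (complete cell-killing) and DMSO (no toxicity), and curves were fitted and classified.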
# An asterisk follows results filed as active; i = inactive; ? = inconclusive; . = not tested or not shown; ! = a repeat was not active; [ ] = another dose, or the depositor's remark. Shown are actives, neighbours in structure and some others; about 2.3% of the full set was active somewhere. The call rests on the fitted dose curve; in most records, active means well fitted curve in the direction sought with a large enough effect; inconclusive means small, poorly fitted or top-dose-only effect, or another doubt; inactive means no such curve, though single readings can be large; an effect the other way counts as inactive or inconclusive. Potency means the concentration at half of the fitted maximal effect.
SMILES,ATXN viability,ATXN2 expr inh,TGFb SMAD3 inh,HepG2 viability
O=C1/C(=C/c2ccccc2F)SC(=S)N1CC(=O)N1CCCCC1c1cccnc1 (stereo not drawn),?,.,?,13µM*
COc1ccc(NC(=O)c2ccc(-c3ccc(-c4noc(C)n4)cc3C)cc2)cc1N1CCN(C)CC1,.,?,18µM*,11µM*!
CC1CCc2nc(-c3cc4ccc(O)cc4oc3=O)sc2C1 (stereo not drawn),.,.,170%,-6%
Cc1ccc(Cn2c(C(=O)O)c(CNCc3ccccc3Cl)c3ccc(C)cc32)cc1,?,8%,?,-6%
CC(C)NC(=O)N(C)C[C@H]1Oc2c(NC(=O)Nc3ccc(C(F)(F)F)cc3)cccc2C(=O)N([C@H](C)CO)C[C@@H]1C,?,-8%,?,-26%
O=C(CN1CCCCCCC1)N/N=C/c1ccc([N+](=O)[O-])o1,i,-20%,13µM*,20µM*
CC1CCN(S(=O)(=O)c2ccc3nc(NCc4ccc(F)cc4)ccc3c2)CC1,?,0%,13µM*,-20%
COc1ccc(NC(=O)N(C)C[C@H]2Oc3c(NC(=O)c4ccncc4)cccc3C(=O)N([C@H](C)CO)C[C@@H]2C)cc1,i,-3%,1%,8%
N#Cc1nc(-c2cccs2)oc1NCCc1ccccc1,i,7%,-9%,-20%
COc1ccc(OC)c(NC(=O)C2CCCN(S(=O)(=O)c3cccc4nsnc34)C2)c1 (stereo not drawn),i,-8%,-9%,13µM*
CC(C)(C)c1cc(C(=O)NN)n(Cc2ccc(F)cc2)n1,.,.,-1%,-9%
O=C(Cc1ccc([N+](=O)[O-])cc1)N/N=C/c1ccc([N+](=O)[O-])o1,i,.,16µM*,-115%
O=C(c1ccc2c3n(nc2c1)-c1ccc(Cl)cc1CO3)N1CCOCC1,i,29%,-32%,-41%
COc1ccc(C(=O)c2c(C(F)(F)F)oc3c2C(=O)c2ccccc2C3=O)cc1,22µM*,32µM*,?,1.1µM*
Cc1cc(=O)n(CC(=O)N2CCN(c3ccc(F)cc3)CC2)c2c1c(C)nn2C,?,?,7.1µM*,-32%
CCCC(CCC)C(N)=O,i,.,.,.
COc1cc(OC)c2c(-c3ccccc3)cc(=O)oc2c1C(CCN1CCOCC1)c1ccc(N(C)C)cc1 (stereo not drawn),?,-12%,?,-41%
CCOC(=O)c1c(CN2CCNCC2)nc2ccc(Cl)cc2c1-c1ccccc1,?,?,16µM*,-116%
NS(=O)(=O)Nc1c(Br)cc(Br)c2cccnc12,.,.,-2%,8%
CCCc1nc2ccc(C)cn2c1Cc1ccc(C)cc1,25µM*,?,?,-22%
CC(=O)Nc1sc2c(c1-c1nc3ccccc3s1)CCN(C(C)C)C2,?,5.3µM*,?,-29%
CCN(CC)CCn1c(=N)n(CC(O)COc2cccc(C)c2)c2ccccc21 (stereo not drawn),?,-31%[11.3 µM],?,-59%
O=c1ccn(Cc2ccccc2)c2ccccc12,i,0%,?,-12%
Cc1cccc2[nH]cc(/C=C3/C=Nc4ccccc43)c12,.,.,?,-28%
CN(C)c1ccc(/C=C/c2nc3ccccc3s2)cc1Cl,.,.,?,-34%
SMILES,ATXN viability,ATXN2 expr inh,TGFb SMAD3 inh,HepG2 viability
Cc1ccc(C)c(N2CCN(C(=S)Nc3ccc4nc(N5CCN(C)CC5)cc(C)c4c3)CC2)c1,i,?,?,10µM*
Brc1cccc[n+]1Cc1ccc(C[n+]2ccccc2Br)cc1,.,.,5%,11%
CCOc1[nH]c(/N=C/c2ccc(OC)cc2)c(C#N)c1C#N,.,.,3%,-34%
Cc1ccc(S(=O)(=O)N2CCN(S(=O)(=O)c3ccc4c(c3)OCCCO4)CC2)cc1,.,.,4%,5%
CC(=O)NC(c1ccc2ccccc2c1)c1ccc2cccnc2c1O (stereo not drawn),i,2.8µM*,?,-11%
N#CC(C#N)=C(Nc1ccc(F)cc1)SCc1cccc(Br)c1,?,?,1.6µM*,-75%
COc1cccc(C(=O)Nc2nnc(-c3cccs3)o2)c1,28µM*,?,-24%,-26%
COc1ccc(N2C3=C(CC4=C2CC(C)(C)CC4=O)C(=O)CC(C)(C)C3)cc1,i,16µM*,?,16µM*
CCOC(=O)CC(NC(=O)CCc1c(C)nc2c(-c3ccccc3)c(C)nn2c1C)c1ccc(C)cc1 (stereo not drawn),i,?,10µM*,1%
Cc1nc2c(C(=O)NCCc3ccc(Cl)cc3)c[nH]n2c(=O)c1Cc1ccccc1F,i,-12%,13µM*,16µM*
CCc1nc2ccc(C(=O)Nc3cc(-c4ccccc4)ccc3OC)cn2c1N(C)CCC(C)C,?,?,?,-108%
CC(C)(Oc1ccc(Cl)cc1)C(=O)OCCCOC(=O)C(C)(C)Oc1ccc(Cl)cc1,i,-11%,.,.
COc1ccccc1CNC(=O)CN(c1ccccc1OC)S(C)(=O)=O,.,.,-5%,-9%
O=[N+]([O-])c1ccccc1S(=O)(=O)NCc1ccccn1,.,.,-1%,-14%
Cc1cc(/C=C/c2c(C)cnc3ccccc23)ccc1N(C)C,.,.,?,-66%
C=C1C=C(C)n2ncc(C(=O)Nc3cccc(C(=O)Nc4cccc(C(F)(F)F)c4)c3)c2N1,.,.,11%,8%
COc1cc(-c2cc(C)c3cccc(OC)c3n2)cc2c1OCCN(C(=O)Cn1nc(C)cc1C)C2,i,.,.,.
Cc1c(Cl)cccc1NC(=O)CN1C(=O)COc2ccc(S(=O)(=O)N3CCCCCC3)cc21,.,.,3%,1%
CC(C)(C)OC(=O)N1CCC(c2c(C(=O)NCc3ccc4c(c3)OCO4)cnn2-c2ccc(F)cc2F)CC1,.,.,13µM*,-19%
CCn1c(=O)c(C(=O)CN2c3ccccc3CC2C)c(N)n(Cc2ccccc2)c1=O (stereo not drawn),i,-4%,-24%,-21%
CC1(C)CC(=O)C(=Cc2cn(-c3ccccc3)nc2-c2ccc(Cl)cc2)C(=O)C1,i,30%,12%,14%
COc1ccc(NC(=O)N(C)[C@H]2C[C@H]3c4[nH]c5ccc(-c6ccc(OC)cc6)cc5c4CCN3C[C@H]2[C@H](C)O)cc1,.,22µM*,?,-103%
Cc1nn(-c2ccccc2)c(Cl)c1CN(C(=O)CCl)c1cccc2ccccc12,28µM*,?,?,-113%
O=C(CN(c1ccc(Cl)c(C(F)(F)F)c1)S(=O)(=O)c1ccccc1)Nc1cccnc1,?,?,11µM*,-14%
O=[N+]([O-])c1ccc(O)c(/C=N/Nc2ccccn2)c1,i,2.8µM*,?,-83%
COc1ccc(C2NCCc3c2[nH]c2ccccc32)cc1CN1CCc2cc(OC)c(OC)cc2C1C (stereo not drawn),i,?,-17%,-44%
CNc1ccc(/C=C2\C=Cc3ccccc32)cc1Br,.,.,?,-26%
CC1(C)CC(=O)C2=C(C1)NC(Nc1nc3ccccc3o1)=NC2c1cccc(F)c1 (stereo not drawn),.,.,6%,-12%
CC(=O)OCC(=O)[C@@]1(O)[C@H](C)C[C@H]2[C@@H]3C=C(C)C4=Cc5c(cnn5-c5ccccc5)C[C@]4(C)[C@@H]3[C@@H](O)C[C@@]21C,.,27µM*,.,.
CC(=O)Nc1ccc2c(c1)Cc1cc(N3C(=O)C=CC3=O)ccc1-2,?,?,16µM*,-72%
